Assay results taken from PubChem BioAssay.
Unmarked numbers belong to inactive results. Active and inactive are the calls of the source.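 The calls were made as follows, unless noted: active = fluorescence slope higher than the sample average by over 3 SD (cut at about -0.22 in these data, passing the limit was not always enough); inactive = the rest.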

biological target: Dual specificity protein phosphatase 6 (Homo sapiens) (UniProt Q16828); assay: Primary imaging screen for DUSP6 inhibitors that restore phospho-Erk in transfected HeLa cells, chemical complementation (AID 609;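 active = compounds giving at least 50% inhibition in the cell-based MKP-3 phosphatase rescue imaging test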;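 also: phospho-Erk level distribution per well compared with pooled transfected vehicle control wells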); settings: HeLa MKP-3 transfected, phospho-Erk imaging KS statistic; at 10 µM; hits give high values; cells stimulated with TPA for 15 min
Sequence (Q16828 whole entry, looked up): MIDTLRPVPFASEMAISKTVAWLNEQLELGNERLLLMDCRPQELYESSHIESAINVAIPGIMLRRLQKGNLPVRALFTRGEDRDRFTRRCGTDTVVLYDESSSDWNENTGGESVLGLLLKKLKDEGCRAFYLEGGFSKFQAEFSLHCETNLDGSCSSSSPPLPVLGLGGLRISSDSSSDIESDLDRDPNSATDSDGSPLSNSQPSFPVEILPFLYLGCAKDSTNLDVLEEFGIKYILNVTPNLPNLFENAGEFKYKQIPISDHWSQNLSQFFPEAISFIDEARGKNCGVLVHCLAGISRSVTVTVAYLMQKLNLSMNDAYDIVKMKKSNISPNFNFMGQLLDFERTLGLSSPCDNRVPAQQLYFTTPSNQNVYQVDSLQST

| SMILES | inhibition [%] |
| --- | --- |
| Cc1nnc2n(-c3ccccc3)c(=O)c3c4c(sc3n12)CCCC4 | -3.95 |
| Cc1c(NC(=O)c2ccc(=O)oc2)c(=O)n(-c2ccccc2)n1C | 3.42 |
| Cc1nc2sc(C#N)c(N)c2c2c1CCCC2 | 9.07 |
| Fc1ccc(-c2cnc[nH]2)cc1 | 3.42 |
| CC(CCc1ccccc1)NCC(O)c1ccc(O)c(C(N)=O)c1 (stereo not drawn) | 13.3 |
| CCOC(=O)c1ccc2nc(NC(NC(C)=O)(C(=O)OC)C(F)(F)F)sc2c1 (stereo not drawn) | 9.42 |
| COc1cccc(N2C(=O)C(O)=C(C(C)=O)C2c2ccc(OC)c(OC)c2)c1 (stereo not drawn) | 2.46 |
| CCCCOc1ccccc1C(=O)NCCCC(=O)O | -6.59 |
| COc1ccc(CCn2c(=N)c(C#N)cc3c(=O)n4ccccc4nc32)cc1 | 24.3 |
| O=C(NC1CCS(=O)(=O)C1)c1c(NC(=O)C2COc3ccccc3O2)sc2c1CCCC2 (stereo not drawn) | 5.42 |
| Cc1nn(-c2ccccc2)c2c1C(=O)NC(=O)C(C)(C)C2 | -5.81 |
| O=C(Nc1ccccn1)NC(C(F)(F)F)C(F)(F)F | 9.91 |
| CCC(NC(=O)Nc1cc(OC)c(OC)c(OC)c1)(C(F)(F)F)C(F)(F)F | 1.9e-07 |
| COC(=O)C(NC(C)=O)(Nc1ccccn1)C(F)(F)F (stereo not drawn) | 41.5 |
| CC1(C)CNC(=O)c2sc(N3CCOCC3)nc2C1 | -0.159 |
| CCN1CCc2c(C#N)c(N3CCCCC3)nc(NCc3ccccc3)c2C1 | 16.5 |
| CCOC(=O)CNC(=O)Nc1ccccc1C(=O)OC | -7.67 |
| CCn1nc(NC(=O)c2cccnc2)c2cc3ccccc3nc21 | -6.48 |
| Cn1c(=O)n(Cc2ccccc2)c(=O)c2c1nc(NCC1CCCO1)n2Cc1ccccc1 (stereo not drawn) | -5.95 |
| COc1ccc2c(c1)n([O-])c1c([n+]2=O)CCC1 | 3.49 |

| SMILES | inhibition [%] |
| --- | --- |
| COc1ccc2c(c1)[nH]c1c(=O)n(CC3CCCO3)cnc12 (stereo not drawn) | -2.91 |
| CC(=O)c1c(OCC(=O)O)ccc2c(C)cc(=O)oc12 | 5.95 |
| O=C1C2ON(c3ccccc3)C(c3cccnc3)C2C(=O)N1c1ccccc1 (stereo not drawn) | 16 |
| CCCCCn1c2nc3ccccc3nc2c2c(=O)n(CC(C)C)cnc21 | 15 |
| Cc1nc2c(o1)CCc1ccccc1C2O (stereo not drawn) | 15.5 |
| Clc1ccc(-n2ncc3c(NCCCn4ccnc4)ncnc32)cc1 | 1.42 |
| Nc1nnnn1/N=C/c1ccccn1 | 34.3 |
| c1ccc(CN2CCN(c3ncnc4c3[nH]c3ccccc34)CC2)cc1 | 13.4 |
| Cc1cc2c(c(=O)o1)C(Cc1ccccc1)C(C#N)=C(N)O2 (stereo not drawn) | 9.61 |
| COc1cc(NC(=O)NC(C)(C(F)(F)F)C(F)(F)F)cc(OC)c1OC | -1.98 |
| Cc1c(O)c(CN2CCCCC2)cc2c3c(c(=O)oc12)CCC3 | -10.6 |
| CCOC(=O)c1[nH]c2ccc(Br)cc2c1NC(=O)CNC | 11.9 |
| COc1ccc(CCn2c(=N)c(C(=O)NCc3ccco3)cc3c(=O)n4ccccc4nc32)cc1 | 24.3 |
| CN(C)/C=C1\N=C(c2ccc(Cl)cc2Cl)OC1=O | 13.2 |
| Cc1ccc(/C=N/n2nnnc2N)o1 | 1.04 |
| COc1ccccc1N=Cc1nc(-c2ccccc2)oc1OC(C)=O | 13.2 |
| Cc1ccc2[nH]c3c(N4CCOCC4)ncnc3c2c1 | -1.98 |
| CC(=O)C1=C(O)C(=O)N(c2ccc(C(=O)O)cc2)C1c1ccccc1 (stereo not drawn) | 2.46 |
| COc1ccccc1Nc1ncnc2c1cnn2-c1cccc(C)c1 | -2.59 |

biological target: Voltage-gated potassium channel subunit beta-2 (Rattus norvegicus) (UniProt P62483); assay: inhibitors of rat Kvbeta2 reductase activity – biochemical, NADPH fluorescence, primary screen (AID 622); settings: recombinant KvBeta, 4-cyanobenzaldehyde reduction, at 10 µM, hits give high values;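 also: slope of raw intensity against log time taken from 70 to 1610 s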
Sequence (P62483 whole entry, looked up): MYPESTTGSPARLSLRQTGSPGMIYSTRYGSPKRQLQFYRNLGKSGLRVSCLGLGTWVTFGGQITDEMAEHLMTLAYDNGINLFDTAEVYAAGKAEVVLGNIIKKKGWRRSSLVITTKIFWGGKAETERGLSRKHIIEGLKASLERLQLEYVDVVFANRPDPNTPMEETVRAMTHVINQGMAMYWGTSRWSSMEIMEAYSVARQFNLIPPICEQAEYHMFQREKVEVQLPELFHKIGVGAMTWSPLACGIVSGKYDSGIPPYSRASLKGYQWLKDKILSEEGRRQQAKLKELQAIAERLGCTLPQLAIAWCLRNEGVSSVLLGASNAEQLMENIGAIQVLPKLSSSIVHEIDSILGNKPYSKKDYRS

| SMILES | fluorescence slope |
| --- | --- |
| Cc1nnc2n(-c3ccccc3)c(=O)c3c4c(sc3n12)CCCC4 | -0.468 |
| Cc1c(NC(=O)c2ccc(=O)oc2)c(=O)n(-c2ccccc2)n1C | -0.249 |
| Cc1nc2sc(C#N)c(N)c2c2c1CCCC2 | -0.0248 (active) |
| Fc1ccc(-c2cnc[nH]2)cc1 | -0.513 |
| CC(CCc1ccccc1)NCC(O)c1ccc(O)c(C(N)=O)c1 (stereo not drawn) | -0.442 |
| CCOC(=O)c1ccc2nc(NC(NC(C)=O)(C(=O)OC)C(F)(F)F)sc2c1 (stereo not drawn) | -0.458 |
| COc1cccc(N2C(=O)C(O)=C(C(C)=O)C2c2ccc(OC)c(OC)c2)c1 (stereo not drawn) | -0.453 |
| CCCCOc1ccccc1C(=O)NCCCC(=O)O | -0.439 |
| COc1ccc(CCn2c(=N)c(C#N)cc3c(=O)n4ccccc4nc32)cc1 | -0.447 |
| O=C(NC1CCS(=O)(=O)C1)c1c(NC(=O)C2COc3ccccc3O2)sc2c1CCCC2 (stereo not drawn) | -0.42 |
| Cc1nn(-c2ccccc2)c2c1C(=O)NC(=O)C(C)(C)C2 | -0.52 |
| O=C(Nc1ccccn1)NC(C(F)(F)F)C(F)(F)F | -0.472 |
| CCC(NC(=O)Nc1cc(OC)c(OC)c(OC)c1)(C(F)(F)F)C(F)(F)F | -0.48 |
| COC(=O)C(NC(C)=O)(Nc1ccccn1)C(F)(F)F (stereo not drawn) | -0.44 |
| CC1(C)CNC(=O)c2sc(N3CCOCC3)nc2C1 | -0.39 |
| CCN1CCc2c(C#N)c(N3CCCCC3)nc(NCc3ccccc3)c2C1 | -0.472 |
| CCOC(=O)CNC(=O)Nc1ccccc1C(=O)OC | -0.507 |
| CCn1nc(NC(=O)c2cccnc2)c2cc3ccccc3nc21 | -0.423 |
| Cn1c(=O)n(Cc2ccccc2)c(=O)c2c1nc(NCC1CCCO1)n2Cc1ccccc1 (stereo not drawn) | -0.509 |
| COc1ccc2c(c1)n([O-])c1c([n+]2=O)CCC1 | -0.367 |

| SMILES | fluorescence slope |
| --- | --- |
| COc1ccc2c(c1)[nH]c1c(=O)n(CC3CCCO3)cnc12 (stereo not drawn) | -0.423 |
| CC(=O)c1c(OCC(=O)O)ccc2c(C)cc(=O)oc12 | -0.455 |
| O=C1C2ON(c3ccccc3)C(c3cccnc3)C2C(=O)N1c1ccccc1 (stereo not drawn) | -0.503 |
| CCCCCn1c2nc3ccccc3nc2c2c(=O)n(CC(C)C)cnc21 | -0.429 |
| Cc1nc2c(o1)CCc1ccccc1C2O (stereo not drawn) | -0.523 |
| Clc1ccc(-n2ncc3c(NCCCn4ccnc4)ncnc32)cc1 | -0.386 |
| Nc1nnnn1/N=C/c1ccccn1 | -0.513 |
| c1ccc(CN2CCN(c3ncnc4c3[nH]c3ccccc34)CC2)cc1 | -0.381 |
| Cc1cc2c(c(=O)o1)C(Cc1ccccc1)C(C#N)=C(N)O2 (stereo not drawn) | -0.44 |
| COc1cc(NC(=O)NC(C)(C(F)(F)F)C(F)(F)F)cc(OC)c1OC | -0.48 |
| Cc1c(O)c(CN2CCCCC2)cc2c3c(c(=O)oc12)CCC3 | -0.00734 |
| CCOC(=O)c1[nH]c2ccc(Br)cc2c1NC(=O)CNC | -0.518 |
| COc1ccc(CCn2c(=N)c(C(=O)NCc3ccco3)cc3c(=O)n4ccccc4nc32)cc1 | -0.516 |
| CN(C)/C=C1\N=C(c2ccc(Cl)cc2Cl)OC1=O | -0.335 |
| Cc1ccc(/C=N/n2nnnc2N)o1 | -0.487 |
| COc1ccccc1N=Cc1nc(-c2ccccc2)oc1OC(C)=O | -0.347 |
| Cc1ccc2[nH]c3c(N4CCOCC4)ncnc3c2c1 | -0.16 |
| CC(=O)C1=C(O)C(=O)N(c2ccc(C(=O)O)cc2)C1c1ccccc1 (stereo not drawn) | -0.428 |
| COc1ccccc1Nc1ncnc2c1cnn2-c1cccc(C)c1 | -0.356 |
